{
  "source": "PubChem BioAssay (Tox21)",
  "note": "Unmarked numbers belong to inactive results. Active and inactive are the calls of the source. Calls follow the shape of the dose curve; as a rule, active = well fitted curve in the direction sought with a large enough effect in the repeat runs; inconclusive = weak or mixed curves; inactive = flat fitted curve, though single readings scatter. % is scaled to controls: 0 for no effect and ±100 for the full control effect.",
  "data": [
    {"experiment": "qHTS assay to test for compound auto fluorescence at 535 nm (green) in HEK293 cells (AID 720680)", "settings": "green autofluorescence 485/535 nm; series mostly up to 91.3 µM", "values": [
      {"smiles": "Cc1c(NC(=O)c2cccnc2)c(=O)n(-c2ccccc2)n1C", "fluorescence, % of fluorescein": "-0.0295% [at 18.6 µM]"},
      {"smiles": "CN(C)CC/C=C1/c2ccccc2COc2ccc(CC(=O)O)cc21", "outcome": "inactive"},
      {"smiles": "COc1cc2c(cc1OC)C(=O)C(CC1CCN(Cc3ccccc3)CC1)C2", "note": "(centres undefined)", "outcome": "inactive"},
      {"smiles": "O=C(O)CNC(=O)CNC(=O)CNC(=O)CSC(=O)c1ccccc1", "outcome": "inactive"},
      {"smiles": "O=C(CCCCC(=O)Nc1c(I)cc(I)c(C(=O)O)c1I)Nc1c(I)cc(I)c(C(=O)O)c1I", "outcome": "inactive"},
      {"smiles": "CC12CCC(C1)C(C)(C)C2O", "note": "(centres undefined)", "outcome": "inactive"},
      {"smiles": "C=C(C)C1CC=C(C)C(=O)C1", "note": "(centres undefined)", "outcome": "inactive"},
      {"smiles": "O=[N+]([O-])c1c(Cl)cc(Cl)cc1Cl", "outcome": "inactive"},
      {"smiles": "Cc1cc(C)c(C(=O)O)c(C)c1", "outcome": "inactive"},
      {"smiles": "Cc1c(Cl)cccc1Cl", "outcome": "inactive"},
      {"smiles": "ONc1ccccc1", "outcome": "inactive"},
      {"smiles": "N[C@@H](CSCCCO)C(=O)O", "outcome": "inactive"},
      {"smiles": "C=CCN1C[C@H](C(=O)N(CCCN(C)C)C(=O)NCC)C[C@@H]2c3cccc4[nH]cc(c34)C[C@H]21", "outcome": "inactive"},
      {"smiles": "O=C1c2ccccc2C(=O)c2cc(Cl)ccc21", "fluorescence, % of fluorescein": "0.0004% [at 3.72 µM]"},
      {"smiles": "CN(C)C(C)(C)CO", "outcome": "inactive"},
      {"smiles": "CCCCCc1cccc(=O)o1", "outcome": "inactive"},
      {"smiles": "O=C(O)CCCCCC(=O)O", "outcome": "inactive"},
      {"smiles": "CCCCCC(C)O", "note": "(centres undefined)", "outcome": "inactive"},
      {"smiles": "CC1=C(C(=O)O)N2C(=O)[C@@H](NC(=O)[C@H](N)c3ccccc3)[C@H]2SC1", "outcome": "inactive"},
      {"smiles": "CC(=O)C1C(=O)C=C(C)OC1=O", "note": "(centres undefined)", "outcome": "inactive"},
      {"smiles": "CCC(C)C(=O)OCCc1ccccc1", "note": "(centres undefined)", "outcome": "inactive"},
      {"smiles": "CCC(C)OC(C)CC", "note": "(centres undefined)", "outcome": "inactive"},
      {"smiles": "N#CCC(=O)NN", "outcome": "inactive"},
      {"smiles": "OCCN1CCOCC1", "outcome": "inactive"},
      {"smiles": "O=C1CCC(=O)N1Cl", "outcome": "inactive"},
      {"smiles": "CCCC(=O)Nc1ccc(OCC(O)CNC(C)C)c(C(C)=O)c1", "note": "(centres undefined)", "fluorescence, % of fluorescein": "-0.0845% [at 18.6 µM]"},
      {"smiles": "OC[C@@H](O)C(O)[C@@H](O)CO", "note": "(some centres undefined)", "outcome": "inactive"},
      {"smiles": "O=C(CN1CCNCC1)NC1CCCCC1", "outcome": "inactive"},
      {"smiles": "CC(=O)O[C@H]1C[C@@H]2CC[C@@]1(C)C2(C)C", "outcome": "inactive"},
      {"smiles": "CN1C[C@@H]2C[C@H]1CN2c1cc2c(cc1F)c(=O)c(C(=O)O)cn2C1CC1", "outcome": "inactive"},
      {"smiles": "CCCCCCCCCCCCCCCCCC#N", "outcome": "inactive"},
      {"smiles": "Nc1nnnn1-c1ccccc1", "outcome": "inactive"},
      {"smiles": "Cn1c(=O)c2[nH]c(Br)nc2n(C)c1=O", "outcome": "inactive"},
      {"smiles": "NCCOCCN", "outcome": "inactive"}
    ]}
  ]
}
